These results are taken from the supplement of paper PMC7411054.

Counter-ions that a name gives are not always drawn.

Common to all, as to details: treatment time: 24 h
Test [1] relates to A549-ACTB-RAB5A. The test is described as follows: lowest phenotypically active concentration; higher = less potent. The procedure, abridged: (§1)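 Fifteen reporter lines derived from A549, HepG2 and WPMY1 cells by gene editing, carrying BFP for segmentation plus GFP and RFP/FusionRed markers, were exposed to 0.3, 1, 3 or 9 µM for 24 h in four wells each and imaged live. Live-cell features from each well were normalised to solvent control wells. A well set counted as deviating when ≥3 of 4 wells lay beyond the 95th percentile of control Euclidean distances, and as reproducible when the median replicate Pearson correlation exceeded the 95th percentile of non-replicates. Phenotypic activity was assigned only when both criteria were met.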

Test [2] has as its system A549-ACTB-RAB5A. Put plainly: phenotypically active (imaging signature differs from DMSO and reproducible) at any of 0.3-9 uM (binary (1 = active, 0 = inactive)); higher = active. The procedure, abridged:
as §1

In a further test the test system is A549-CANX-COX4. The test is described as above. The method, boiled down: as §1
For test [3], the system named is A549-GM130-SQSTM1. Described as above. The procedure, abridged: as §1
In a further test the test system is A549-TP53BP1-CLTA. Described as above. The procedure, abridged: as §1
The subject of a further test is A549-TUBA1B-RELA. The test is described as above. The procedure, abridged: as §1
The subject of a further test is HepG2-ACTB-RAB5A. The description is as above. The procedure, abridged:
as §1

The test system of another test is HepG2-CANX-COX4. The test is described as above. The method, boiled down: as §1
Test [4] deals with HepG2-GM130-SQSTM1. The description is as above. The procedure, abridged: as §1
For the next test, the system named is HepG2-TP53BP1-CLTA. The description is as above. The procedure, abridged:
as §1

The next test deals with HepG2-TUBA1B-RELA. The description is as above. The method, boiled down:
as §1

Another test has as its system WPMY1-ACTB-RAB5A. Described as above. The method, boiled down:
as §1

Another test deals with WPMY1-CANX-COX4. Described as above. The procedure, abridged: as §1
Test [5] has as its system WPMY1-GM130-SQSTM1. Described as above. The method, boiled down: as §1
Another test relates to WPMY1-TP53BP1-CLTA. The description is as above. The method, boiled down:
as §1

The next test has as its system WPMY1-TUBA1B-RELA. The test is described as above. The procedure, abridged:
as §1

The test system of test [6] is WPMY1-GM130-SQSTM1. Put plainly: lowest phenotypically active concentration; higher = less potent. The method, boiled down:
as §1

Test [7] deals with HepG2-GM130-SQSTM1. The test is described as above. The procedure, abridged: as §1
The test system of test [8] is A549-GM130-SQSTM1. Described as above. The procedure, abridged: as §1

On to `Cc1cccc(CN2CCN(C(c3ccccc3)c3ccc(Cl)cc3)CC2)c1` (stereo unspecified) [Meclizine dihydrochloride], for which, in the test on A549-ACTB-RAB5A [1], the “lowest phenotypically active concentration” value stood at 9 µM. In addition, the phenotypically active was 1 (active) in the test with A549-ACTB-RAB5A [2]; 0 (inactive) in the test with A549-CANX-COX4; 0 (inactive) in the test with A549-GM130-SQSTM1 [3]; 0 (inactive) in the test on A549-TP53BP1-CLTA; 0 (inactive) in the test on A549-TUBA1B-RELA; 0 (inactive) in the test on HepG2-ACTB-RAB5A. The phenotypically active was 0 (inactive) in the test on HepG2-CANX-COX4; 0 (inactive) in the test on HepG2-GM130-SQSTM1 [4]; 0 (inactive) with HepG2-TP53BP1-CLTA; 1 (active) in the test on HepG2-TUBA1B-RELA; 0 (inactive) in the test with WPMY1-ACTB-RAB5A; 0 (inactive) in the test on WPMY1-CANX-COX4. The phenotypically active with WPMY1-GM130-SQSTM1 [5], in the test with WPMY1-TP53BP1-CLTA and with WPMY1-TUBA1B-RELA was 0 (inactive) each time.

As for `Nc1ncnc2c1nc(Br)n2[C@@H]1O[C@@H]2COP(=O)(O)O[C@H]2[C@H]1O` [8-Bromo-cAMP, sodium salt], in the test with A549-ACTB-RAB5A [1], the “lowest phenotypically active concentration” value stood at 9 µM. The phenotypically active was 1 (active) in the test on A549-ACTB-RAB5A [2]; 0 (inactive) in the test on A549-CANX-COX4; 0 (inactive) in the test with A549-GM130-SQSTM1 [3]; 0 (inactive) in the test on A549-TP53BP1-CLTA; 0 (inactive) with A549-TUBA1B-RELA; 0 (inactive) in the test on HepG2-ACTB-RAB5A. Moreover, the phenotypically active was 0 (inactive) in the test with HepG2-CANX-COX4; 0 (inactive) in the test with HepG2-GM130-SQSTM1 [4]; 0 (inactive) in the test with HepG2-TP53BP1-CLTA; 0 (inactive) in the test on HepG2-TUBA1B-RELA; 0 (inactive) in the test on WPMY1-ACTB-RAB5A; 1 (active) with WPMY1-CANX-COX4. Besides, the phenotypically active with WPMY1-GM130-SQSTM1 [5], in the test on WPMY1-TP53BP1-CLTA and in the test on WPMY1-TUBA1B-RELA was 0 (inactive) in each case.

Regarding `CC(C)c1ccc(-c2cc(=O)c3ccccc3o2)cc1`, the “lowest phenotypically active concentration” value was 9 µM in the test with A549-ACTB-RAB5A [1] and 3 µM in the test with WPMY1-GM130-SQSTM1 [6]. For the same compound, the phenotypically active is 1 (active) in the test with A549-ACTB-RAB5A [2]; 0 (inactive) in the test with A549-CANX-COX4; 0 (inactive) in the test on A549-GM130-SQSTM1 [3]; 0 (inactive) with A549-TP53BP1-CLTA; 0 (inactive) in the test on A549-TUBA1B-RELA; 0 (inactive) in the test on HepG2-ACTB-RAB5A. In addition, the phenotypically active in the test with HepG2-CANX-COX4, in the test with HepG2-GM130-SQSTM1 [4], in the test on HepG2-TP53BP1-CLTA, in the test with HepG2-TUBA1B-RELA, with WPMY1-ACTB-RAB5A and with WPMY1-CANX-COX4 was 0 (inactive) throughout. The phenotypically active with WPMY1-GM130-SQSTM1 [5] was 1 (active); in the test with WPMY1-TP53BP1-CLTA it was 0 (inactive); in the test on WPMY1-TUBA1B-RELA it was 0 (inactive).

In the case of `Cc1nc2sccn2c(=O)c1CCN1CCC(=C(c2ccc(F)cc2)c2ccc(F)cc2)CC1` [Ritanserin], the “lowest phenotypically active concentration” value with A549-ACTB-RAB5A [1], in the test with HepG2-GM130-SQSTM1 [7] and with WPMY1-GM130-SQSTM1 [6] was 9 µM throughout. Besides, the phenotypically active with A549-ACTB-RAB5A [2] was 1 (active); in the test with A549-CANX-COX4, 0 (inactive); with A549-GM130-SQSTM1 [3] it was 0 (inactive); with A549-TP53BP1-CLTA it was 0 (inactive); with A549-TUBA1B-RELA, 0 (inactive); in the test with HepG2-ACTB-RAB5A, 0 (inactive). Further, the phenotypically active with HepG2-CANX-COX4 is 0 (inactive); in the test with HepG2-GM130-SQSTM1 [4], 1 (active); with HepG2-TP53BP1-CLTA, 0 (inactive); in the test on HepG2-TUBA1B-RELA, 1 (active); in the test on WPMY1-ACTB-RAB5A it was 0 (inactive); with WPMY1-CANX-COX4, 0 (inactive). The phenotypically active is 1 (active) in the test on WPMY1-GM130-SQSTM1 [5], 0 (inactive) in the test on WPMY1-TP53BP1-CLTA and 0 (inactive) with WPMY1-TUBA1B-RELA.

Turning to `CC(=O)C1=C(O)[C@]2(C)C(=CC1=O)Oc1c(C(C)=O)c(O)c(C)c(O)c12` [(+)-Usnic acid], the “lowest phenotypically active concentration” value in the test on A549-GM130-SQSTM1 [8] worked out at 9 µM. The phenotypically active in the test with A549-ACTB-RAB5A [2] is 0 (inactive); in the test on A549-CANX-COX4 it was 0 (inactive); in the test on A549-GM130-SQSTM1 [3] it was 1 (active); in the test on A549-TP53BP1-CLTA, 0 (inactive); with A549-TUBA1B-RELA it was 0 (inactive); in the test with HepG2-ACTB-RAB5A it was 0 (inactive). For the same compound, the phenotypically active with HepG2-CANX-COX4, with HepG2-GM130-SQSTM1 [4], in the test on HepG2-TP53BP1-CLTA, with HepG2-TUBA1B-RELA, with WPMY1-ACTB-RAB5A and in the test on WPMY1-CANX-COX4 was 0 (inactive) throughout. Also, the phenotypically active with WPMY1-GM130-SQSTM1 [5], in the test with WPMY1-TP53BP1-CLTA and with WPMY1-TUBA1B-RELA was 0 (inactive) throughout.

For the compound `CC(C)(C)c1ccc(S(=O)(=O)/C=C/C#N)cc1`, the “lowest phenotypically active concentration” value with A549-ACTB-RAB5A [1], with HepG2-GM130-SQSTM1 [7] and with WPMY1-GM130-SQSTM1 [6] was 9 µM each time. For the same compound, the phenotypically active in the test with A549-ACTB-RAB5A [2] is 1 (active); in the test with A549-CANX-COX4, 0 (inactive); in the test with A549-GM130-SQSTM1 [3] it was 0 (inactive); in the test on A549-TP53BP1-CLTA, 0 (inactive); with A549-TUBA1B-RELA it was 0 (inactive); in the test with HepG2-ACTB-RAB5A, 0 (inactive). The phenotypically active in the test with HepG2-CANX-COX4 was 0 (inactive); with HepG2-GM130-SQSTM1 [4], 1 (active); in the test with HepG2-TP53BP1-CLTA, 0 (inactive); in the test on HepG2-TUBA1B-RELA it was 1 (active); with WPMY1-ACTB-RAB5A it was 0 (inactive); in the test with WPMY1-CANX-COX4, 1 (active). Besides, the values for the phenotypically active with WPMY1-GM130-SQSTM1 [5], with WPMY1-TP53BP1-CLTA and in the test on WPMY1-TUBA1B-RELA were 1 (active), 1 (active) and 0 (inactive), respectively.
